# Data reported in PubChem BioAssay (NCI).
# About 79,000 compounds went through this panel and 15% of them were active in at least one assay; those are over-represented in the sample as a whole. Values without a mark were called inactive. The source made the active and inactive calls. Rule as the data show it: active = growth inhibition above about 70%; inactive = the rest.
# Assays:
# [1] = NCI Yeast Anticancer Drug Screen. Data for the rad52 strain (AID 147);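 also: 0% = growth of vehicle-treated control cultures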; settings: S. cerevisiae rad52 mutant growth inhibition, active compounds read high
# How it was run: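 Yeast strain carrying a DNA damage repair alteration was exposed to test compounds. Growth inhibition was measured relative to vehicle-treated controls.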
# [2] = NCI Yeast Anticancer Drug Screen. Data for the wt1 strain (AID 149);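 also: 0% = growth of vehicle-treated wt1 cultures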; settings: S. cerevisiae wt1 strain (SPY 50644) growth inhibition, active compounds read high
# How it was run: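 Measured: growth of wt1 yeast under compound versus vehicle treatment, reported as inhibition.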
# [3] = NCI Yeast Anticancer Drug Screen. Data for the rad50EPP+ strain (AID 151);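 also: 0% = growth of vehicle-treated control cultures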; settings: S. cerevisiae rad50 mutant strain, active compounds read high
# How it was run: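 Yeast strain carrying rad50 alteration (rad50EPP+) exposed to compounds; growth inhibition measured relative to vehicle-treated controls.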
# [4] = NCI Yeast Anticancer Drug Screen. Data for the mgt1 strain (AID 153); settings: S. cerevisiae mgt1 mutant growth inhibition, active compounds read high
# How it was run: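 Yeast mgt1 strain (DNA repair/cell-cycle alteration panel) exposed to compounds; growth inhibition measured relative to vehicle-treated controls.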
# [5] = NCI Yeast Anticancer Drug Screen. Data for the rad50 strain (AID 155);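 also: 0% = growth of vehicle-only cultures of the same strain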; settings: S. cerevisiae rad50 strain growth inhibition, active compounds read high
# How it was run: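 Growth of the mutant yeast was measured after compound exposure and referenced to vehicle-treated cultures.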
# [6] = NCI Yeast Anticancer Drug Screen. Data for the mec2-1 strain (AID 157); settings: S. cerevisiae mec2-1 strain, active compounds read high
# How it was run: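 mec2-1 yeast strain, carrying an alteration in DNA damage repair or cell cycle control, was exposed to compounds; growth inhibition was measured relative to vehicle-treated controls.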
# [7] = NCI Yeast Anticancer Drug Screen. Data for the rad14 strain (AID 159);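 also: 0% = growth of vehicle-treated control cultures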; settings: S. cerevisiae rad14 strain growth inhibition, active compounds read high
# How it was run: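 Here, inhibition of yeast growth was measured after compound exposure, using a strain with a genetic defect in DNA damage repair and vehicle-treated cultures as the reference.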
# [8] = NCI Yeast Anticancer Drug Screen. Data for the sgs1 mgt1 strain (AID 161);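 also: 0% = growth of cultures given vehicle only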; settings: S. cerevisiae sgs1 mgt1 strain, active compounds read high
# How it was run: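 This yeast growth screen uses a strain with defined DNA-repair lesions; compound-treated growth is compared with vehicle-treated growth.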
# [9] = NCI Yeast Anticancer Drug Screen. Data for the CLN2oe strain (AID 163);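 also: 0% = growth of vehicle-only control cultures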; settings: S. cerevisiae CLN2oe strain, active compounds read high
# How it was run: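 Yeast cells carrying a defined cell-cycle control alteration were exposed to test compounds. Growth inhibition was scored against vehicle-treated control cultures.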
# [10] = NCI Yeast Anticancer Drug Screen. Data for the cln2 rad14 strain (AID 165);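 also: 0% = growth equal to vehicle treated cultures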; settings: S. cerevisiae cln2 rad14 strain, active compounds read high
# How it was run: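 Yeast carrying cln2 and rad14 alterations (cell cycle control and DNA damage repair) were exposed to compounds. Growth inhibition was measured against vehicle-treated controls.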
# [11] = NCI Yeast Anticancer Drug Screen. Data for the bub3 strain (AID 167); settings: S. cerevisiae bub3 mutant strain, active compounds read high
# How it was run: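 Whole-cell yeast assay. The mutant strain was incubated with compounds, and growth inhibition was determined by comparison with vehicle-treated cells.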
# [12] = NCI Yeast Anticancer Drug Screen. Data for the wt2 strain (AID 169);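 also: 0% = growth of vehicle-treated yeast cultures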; settings: S. cerevisiae wt2 strain growth inhibition, active compounds read high
# How it was run: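 Yeast cells were exposed to test compounds, and growth inhibition was measured relative to vehicle-treated controls.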
# [13] = NCI Yeast Anticancer Drug Screen. Data for the mlh1 strain (AID 171);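 also: 0% = growth of vehicle-treated control cultures of the same strain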; settings: S. cerevisiae mlh1 strain growth inhibition, active compounds read high
# How it was run: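 Yeast carrying a defined genetic alteration in DNA damage repair or cell cycle control were exposed to test compounds. Growth inhibition was measured relative to vehicle-treated controls.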
# [14] = NCI Yeast Anticancer Drug Screen. Data for the sgs1 strain (AID 173);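 also: 0% = growth of vehicle-only control cultures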; settings: S. cerevisiae sgs1 mutant, active compounds read high
# How it was run: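 Yeast mutant strains carrying defined defects in DNA damage repair or cell cycle control were exposed to test compounds. Growth inhibition was scored against vehicle-treated controls.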
# [15] = NCI Yeast Anticancer Drug Screen. Data for the mlh1 rad18 strain (AID 175); settings: S. cerevisiae mlh1 rad18 strain growth inhibition, active compounds read high
# How it was run: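 Growth inhibition of the yeast strain was measured after compound exposure and expressed relative to vehicle-treated controls. The strain carries defined defects in DNA damage repair.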
# [16] = NCI Yeast Anticancer Drug Screen. Data for the rad18 strain (AID 177); settings: S. cerevisiae rad18 mutant growth inhibition, active compounds read high
# How it was run: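 Yeast carrying a defined DNA damage repair alteration were exposed to compounds. Growth inhibition was expressed relative to vehicle-treated controls.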
# [17] = at 5.0 µM (retest, dose inferred, filed as 0.5)
# [18] = at 50.0 µM (retest, dose inferred, filed as 5.0)
smiles,measurement,setting,value
CC[C@@]1(O)C(=O)OCc2c1cc1n(c2=O)Cc2cc3c(CN(C)C)c(O)ccc3nc2-1,growth inhibition,[1]; at 1.2 µM,5%
same,growth inhibition,[1]; at 3.7 µM,13%
same,growth inhibition,[1]; at 11.0 µM,41%
same,growth inhibition,[1]; at 33.0 µM,68%
same,growth inhibition,[1]; at 100.0 µM,87% (active)
same,growth inhibition,[2]; at 1.2 µM,-1%
same,growth inhibition,[2]; at 3.7 µM,-1%
same,growth inhibition,[2]; at 11.0 µM,-2%
same,growth inhibition,[2]; at 33.0 µM,-2%
same,growth inhibition,[2]; at 100.0 µM,-6%
same,growth inhibition,[3]; at 1.2 µM,30%
same,growth inhibition,[3]; at 3.7 µM,29%
same,growth inhibition,[3]; at 11.0 µM,22%
same,growth inhibition,[3]; at 33.0 µM,23%
same,growth inhibition,[3]; at 100.0 µM,30%
same,growth inhibition,[4]; at 1.2 µM,11%
same,growth inhibition,[4]; at 3.7 µM,2%
same,growth inhibition,[4]; at 11.0 µM,3%
same,growth inhibition,[4]; at 33.0 µM,11%
same,growth inhibition,[4]; at 100.0 µM,18%
same,growth inhibition,[5]; at 1.2 µM,6%
same,growth inhibition,[5]; at 3.7 µM,18%
same,growth inhibition,[5]; [17],21%
same,growth inhibition,[5]; at 11.0 µM,40%
same,growth inhibition,[5]; at 33.0 µM,79% (active)
same,growth inhibition,[5]; [18],85% (active)
same,growth inhibition,[5]; at 50.0 µM,80.7% (active)
same,growth inhibition,[5]; at 100.0 µM,92% (active)
same,growth inhibition,[6]; at 1.2 µM,-2%
same,growth inhibition,[6]; at 3.7 µM,-2%
same,growth inhibition,[6]; [17],-3%
same,growth inhibition,[6]; at 11.0 µM,-1%
same,growth inhibition,[6]; at 33.0 µM,2%
same,growth inhibition,[6]; [18],-1%
same,growth inhibition,[6]; at 50.0 µM,12.4%
same,growth inhibition,[6]; at 100.0 µM,10%
same,growth inhibition,[7]; at 1.2 µM,-1%
same,growth inhibition,[7]; at 3.7 µM,-4%
same,growth inhibition,[7]; at 11.0 µM,-2%
same,growth inhibition,[7]; at 33.0 µM,-6%
same,growth inhibition,[7]; at 100.0 µM,-4%
same,growth inhibition,[8]; [17],-3%
same,growth inhibition,[8]; [18],-3%
same,growth inhibition,[8]; at 50.0 µM,4.5%
same,growth inhibition,[9]; at 1.2 µM,-2%
same,growth inhibition,[9]; at 3.7 µM,-4%
same,growth inhibition,[9]; at 11.0 µM,-6%
same,growth inhibition,[9]; at 33.0 µM,-13%
same,growth inhibition,[9]; at 100.0 µM,-1%
same,growth inhibition,[10]; [17],-3%
same,growth inhibition,[10]; [18],-12%
same,growth inhibition,[10]; at 50.0 µM,-5.5%
same,growth inhibition,[11]; at 1.2 µM,0%
same,growth inhibition,[11]; at 3.7 µM,-1%
same,growth inhibition,[11]; [17],-3%
same,growth inhibition,[11]; at 11.0 µM,-3%
same,growth inhibition,[11]; at 33.0 µM,-14%
same,growth inhibition,[11]; [18],-10%
same,growth inhibition,[11]; at 50.0 µM,-14.6%
same,growth inhibition,[11]; at 100.0 µM,-11%
same,growth inhibition,[12]; at 1.2 µM,-1%
same,growth inhibition,[12]; at 3.7 µM,7%
same,growth inhibition,[12]; at 11.0 µM,-3%
same,growth inhibition,[12]; at 33.0 µM,-2%
same,growth inhibition,[12]; at 100.0 µM,-12%
same,growth inhibition,[13]; at 1.2 µM,0%
same,growth inhibition,[13]; at 3.7 µM,-4%
same,growth inhibition,[13]; at 11.0 µM,-3%
same,growth inhibition,[13]; at 33.0 µM,0%
same,growth inhibition,[13]; at 100.0 µM,0%
same,growth inhibition,[14]; at 1.2 µM,-3%
same,growth inhibition,[14]; at 3.7 µM,0%
same,growth inhibition,[14]; at 11.0 µM,0%
same,growth inhibition,[14]; at 33.0 µM,6%
same,growth inhibition,[14]; at 100.0 µM,5%
same,growth inhibition,[15]; [17],0%
same,growth inhibition,[15]; [18],3%
same,growth inhibition,[15]; at 50.0 µM,12.2%
same,growth inhibition,[16]; at 1.2 µM,28%
same,growth inhibition,[16]; at 3.7 µM,23%
same,growth inhibition,[16]; at 11.0 µM,28%
same,growth inhibition,[16]; at 33.0 µM,16%
same,growth inhibition,[16]; at 100.0 µM,9%
O=C1Nc2ccccc2/C1=C/COc1ccccc1,growth inhibition,[1]; at 1.2 µM,1%
same,growth inhibition,[1]; at 3.7 µM,8%
same,growth inhibition,[1]; at 11.0 µM,27%
same,growth inhibition,[1]; at 33.0 µM,90% (active)
same,growth inhibition,[1]; at 100.0 µM,98% (active)
same,growth inhibition,[2]; at 1.2 µM,-1%
same,growth inhibition,[2]; at 3.7 µM,-1%
same,growth inhibition,[2]; at 11.0 µM,9%
same,growth inhibition,[2]; at 33.0 µM,62%
same,growth inhibition,[2]; at 100.0 µM,97% (active)
same,growth inhibition,[3]; at 1.2 µM,21%
same,growth inhibition,[3]; at 3.7 µM,58%
same,growth inhibition,[3]; at 11.0 µM,92% (active)
same,growth inhibition,[3]; at 33.0 µM,97% (active)
same,growth inhibition,[3]; at 100.0 µM,98% (active)
same,growth inhibition,[4]; at 1.2 µM,-1%
same,growth inhibition,[4]; at 3.7 µM,1%
same,growth inhibition,[4]; at 11.0 µM,19%
same,growth inhibition,[4]; at 33.0 µM,93% (active)
same,growth inhibition,[4]; at 100.0 µM,99% (active)
same,growth inhibition,[5]; at 1.2 µM,2%
same,growth inhibition,[5]; at 3.7 µM,4%
same,growth inhibition,[5]; [17],28%
same,growth inhibition,[5]; at 11.0 µM,20%
same,growth inhibition,[5]; at 33.0 µM,71% (active)
same,growth inhibition,[5]; [18],99% (active)
same,growth inhibition,[5]; at 50.0 µM,99.5% (active)
same,growth inhibition,[5]; at 100.0 µM,98% (active)
same,growth inhibition,[6]; at 1.2 µM,-2%
same,growth inhibition,[6]; at 3.7 µM,6%
same,growth inhibition,[6]; [17],13%
same,growth inhibition,[6]; at 11.0 µM,23%
same,growth inhibition,[6]; at 33.0 µM,97% (active)
same,growth inhibition,[6]; [18],99% (active)
same,growth inhibition,[6]; at 50.0 µM,99.5% (active)
same,growth inhibition,[6]; at 100.0 µM,99% (active)
same,growth inhibition,[7]; at 1.2 µM,0%
same,growth inhibition,[7]; at 3.7 µM,5%
same,growth inhibition,[7]; at 11.0 µM,20%
same,growth inhibition,[7]; at 33.0 µM,97% (active)
same,growth inhibition,[7]; at 100.0 µM,99% (active)
same,growth inhibition,[8]; [17],26%
same,growth inhibition,[8]; [18],99% (active)
same,growth inhibition,[8]; at 50.0 µM,99.6% (active)
same,growth inhibition,[9]; at 1.2 µM,0%
same,growth inhibition,[9]; at 3.7 µM,2%
same,growth inhibition,[9]; at 11.0 µM,15%
same,growth inhibition,[9]; at 33.0 µM,39%
same,growth inhibition,[9]; at 100.0 µM,98% (active)
same,growth inhibition,[10]; [17],7%
same,growth inhibition,[10]; [18],99% (active)
same,growth inhibition,[10]; at 50.0 µM,98.2% (active)
same,growth inhibition,[11]; at 1.2 µM,-3%
same,growth inhibition,[11]; at 3.7 µM,0%
same,growth inhibition,[11]; [17],2%
same,growth inhibition,[11]; at 11.0 µM,13%
same,growth inhibition,[11]; at 33.0 µM,96% (active)
same,growth inhibition,[11]; [18],99% (active)
same,growth inhibition,[11]; at 50.0 µM,99.8% (active)
same,growth inhibition,[11]; at 100.0 µM,98% (active)
same,growth inhibition,[12]; at 1.2 µM,-2%
same,growth inhibition,[12]; at 3.7 µM,1%
same,growth inhibition,[12]; at 11.0 µM,15%
same,growth inhibition,[12]; at 33.0 µM,88% (active)
same,growth inhibition,[12]; at 100.0 µM,99% (active)
same,growth inhibition,[13]; at 1.2 µM,-4%
same,growth inhibition,[13]; at 3.7 µM,-1%
same,growth inhibition,[13]; at 11.0 µM,17%
same,growth inhibition,[13]; at 33.0 µM,89% (active)
same,growth inhibition,[13]; at 100.0 µM,99% (active)
same,growth inhibition,[14]; at 1.2 µM,1%
same,growth inhibition,[14]; at 3.7 µM,11%
same,growth inhibition,[14]; at 11.0 µM,45%
same,growth inhibition,[14]; at 33.0 µM,98% (active)
same,growth inhibition,[14]; at 100.0 µM,99% (active)
same,growth inhibition,[15]; [17],20%
same,growth inhibition,[15]; [18],99% (active)
same,growth inhibition,[15]; at 50.0 µM,99.5% (active)
same,growth inhibition,[16]; at 1.2 µM,0%
same,growth inhibition,[16]; at 3.7 µM,4%
same,growth inhibition,[16]; at 11.0 µM,16%
same,growth inhibition,[16]; at 33.0 µM,81% (active)
same,growth inhibition,[16]; at 100.0 µM,98% (active)
